In PubChem BioAssay one finds nuclei count, inhibition and fluorescence slope data, which are given here for 39 compounds.

The source made the active and inactive calls.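 The calls were made as follows, unless noted: active = fluorescence slope higher than the sample average by over 3 SD (cut at about -0.22 in these data, passing the limit was not always enough); inactive = the rest.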

System in one assay: not listed separately
As to the kind of experiment: inhibitors of E-selectin induction by TNFa, primary screen, imaging, HUVEC, immunofluorescence, MLSMR starter and 10KST1 sets (AID 487;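 active = visually confirmed hit in the image check and inhibition above 20%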;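 as to inhibition: signal is fraction of cell area covered by stained E-selectin grains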;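 as to nuclei count: 100% = median nuclei count of all wells on the same plate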). The settings on record: HUVEC TNFalpha-induced E-selectin immunofluorescence imaging, at 2 µM; inhibition: stronger effect = higher value; nuclei count: measured here: cell number, toxicity.
For `c1ccc(-n2ncc3c(N4CCCCC4)ncnc32)cc1`, the nuclei count worked out at 118% and the inhibition – broadly, the change of the read-out against control, counted positive when it falls – was -21.5% (inactive).
For `CCCCn1cnc2c1c(=O)n(C)c(=O)n2C`, in that order: 119% and -35.5% (inactive).
With `CCOC(=O)C1=C(C)Nc2nnnn2C1c1ccc(OC)c(Br)c1` (configuration not stated), the inhibition was 2.7% (inactive) and the nuclei count was 111%.
Take `Cc1ccc(S(=O)(=O)Nc2nc3ccccc3nc2NCc2ccco2)cc1`: the nuclei count amounted to 110% and the inhibition is -39.6% (inactive).
In the same order, the values of `CCOC(=O)c1ccc2ncc(C(=O)OCC)c(NCCN(C)C)c2c1` are 113% and -63.4% (inactive).
For the compound `N#Cc1c2n(c(=S)n(-c3ccccn3)c1=O)CCCCC2`, the nuclei count is 144% and the inhibition is -117% (inactive).
In the same order, the values of `Cc1ccc2nc(-c3ccc4c(c3)OCCO4)cc(C(=O)O)c2c1` are 89.9% and 30.4% (inactive).
For `N#Cc1c(N)c(C(=O)c2ccccc2)n2c1CCCC2`, in that order: 96.6% and -11.6% (inactive).
For `COCCn1c(COc2ccc(Cl)cc2)nnc1SCC(N)=O`, in that order: 119% and -31.9% (inactive).
As to `CC1Cc2ccccc2N1S(=O)(=O)c1cccc(C(=O)OCC(=O)NC2CCS(=O)(=O)C2)c1` (configuration not stated), the nuclei count is 112% and the inhibition was -92% (inactive).
For `C=CCn1c(SCC(=O)NC2CCCCC2)nnc1-c1sc(N)nc1C`, in that order: 125% and -100% (inactive).
For `Cc1ccc(CSc2nc3c(c(=O)[nH]2)CCC3)cc1`, in that order: 103% and 4.9% (inactive).
For `Cc1nnc(NC(=O)c2ccco2)s1`, in that order: 110% and -34.3% (inactive).
`CCN(CC)c1ccc2cc(NC(=O)CCC(=O)O)c(=O)oc2c1`: the nuclei count stood at 101% and the inhibition was -33% (inactive).
In the same order, the values of `CCCCC(=O)NCCc1ccc(S(N)(=O)=O)cc1` are 88.9% and -35% (inactive).
As for `COc1ccc(NC(=O)CN(c2cc(C)cc(C)c2)S(=O)(=O)c2c(C)noc2C)cc1OC`, the nuclei count was found to be 117% and the inhibition was -8.7% (inactive).
In the same order, the values of `COc1cccc(NC(=O)N[C@@H](Cc2ccccc2)C(=O)O)c1` are 100% and -37% (inactive).
For `COc1cccc(C2=Nn3c(nnc3-c3ccccc3O)SC2)c1`, in that order: 86.4% and 25.3% (inactive).
In the same order, the values of `CC(=O)C1=C(C)Nc2ncnn2C1c1cccc(OCc2ccccc2)c1` (configuration not stated) are 122% and -51.7% (inactive).
Take `O=C1C(C=NCCCn2ccnc2)=C(O)c2ccccc21`: the nuclei count was found to be 113% and the inhibition was -50.8% (inactive).
As for `CS(=O)(=O)NCC(c1cccnc1)N1CCN(c2ccc(F)cc2)CC1` (configuration not stated), the nuclei count worked out at 72.4% and the inhibition is 27.3% (inactive).
For `CN(C)c1nc(Oc2ccc(=O)n(C)n2)nc(N2CCOCC2)n1`, in that order: 96.5% and 31.4% (inactive).
For `O=C(Nc1ccc(N2CCOCC2)cc1)c1cc2ccccc2o1`, in that order: 97.9% and -29.4% (inactive).
In the same order, the values of `Cn1nnnc1SCC(=O)NC1CCCCC1` are 79.2% and -0.8% (inactive).
For `CCn1nc(CC(=O)Nc2nnc(CC(=O)N3CCCCC3)s2)c2ccccc2c1=O`, the nuclei count amounted to 95.9% and the inhibition was -289% (inactive).
As for `c1ccc(C(Cc2nc(-c3ccccn3)no2)c2ccccc2)cc1`, the inhibition is -83.3% (inactive) and the nuclei count worked out at 100%.
In the same order, the values of `COCCNC(=O)CCc1nc(-c2ccccc2)no1` are -98.3% (inactive) and 123%.
As for `CC1(C)CC(=O)N(CC(=O)NCc2ccccc2)c2ccccc2S1(=O)=O`, the inhibition was -20% (inactive) and the nuclei count was determined as 120%.
Take `CCN1C(=O)Cc2cc(S(=O)(=O)N3CCOCC3)ccc21`: the nuclei count was 98.4% and the inhibition was -38.7% (inactive).
For the compound `COc1cc2c(C#N)c(N3CCOCC3)nc(N)c2c(N)n1`, the nuclei count turned out to be 114% and the inhibition was -22.5% (inactive).
For `Cc1ccc(S(=O)(=O)N2CCCC2C(=O)OCc2nc3ccccc3s2)cc1` (configuration not stated), in that order: 110% and -89% (inactive).
In the same order, the values of `COC(=O)CNC(=O)COC(=O)c1cc(Cl)cc(Cl)c1N` are 123% and -81.4% (inactive).
In the same order, the values of `CCCCn1c(=O)[nH]c(=O)c2c1nc(-c1ccncc1)n2CCOC` are 138% and -19.9% (inactive).
Take `O=C(CCn1c(=O)oc2ccccc21)N1CCCCCC1`: the inhibition was -26.2% (inactive) and the nuclei count stood at 123%.
In the same order, the values of `Cc1cc(C)n(-c2cc(N3CCOCC3)nc(-c3ccccc3)n2)n1` are -59.2% (inactive) and 114%.
`CCOC(=O)C1=C(NC#N)OC(C)=C(C)C1c1ccc(O)cc1` (configuration not stated): the nuclei count was 100% and the inhibition is 15.8% (inactive).
In the same order, the values of `CCOc1cc(-c2nc(-c3ccccc3OC)no2)cc(OCC)c1OCC` are 109% and -68.3% (inactive).
For `COc1ccc(-n2nnnc2SCC(=O)N2CCOCC2)cc1`, the inhibition is -9.3% (inactive) and the nuclei count was determined as 114%.
In the same order, the values of `COc1cc(NC(=O)C(C)Oc2ccccc2)c(C(=O)O)cc1OC` (configuration not stated) are -23.7% (inactive) and 101%.

The target of the next assay is Voltage-gated potassium channel subunit beta-2 (Rattus norvegicus) (UniProt P62483). As to the kind of experiment: KvBeta enzyme negative modulators, primary screen, biochemical, NADPH fluorescence (AID 622).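 Also: slope of raw intensity against log time taken from 70 to 1610 s.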 The settings on record: recombinant KvBeta, 4-cyanobenzaldehyde reduction, at 10 µM, stronger effect = higher value.
Sequence of Voltage-gated potassium channel subunit beta-2 (Rattus norvegicus) (P62483 whole entry, looked up): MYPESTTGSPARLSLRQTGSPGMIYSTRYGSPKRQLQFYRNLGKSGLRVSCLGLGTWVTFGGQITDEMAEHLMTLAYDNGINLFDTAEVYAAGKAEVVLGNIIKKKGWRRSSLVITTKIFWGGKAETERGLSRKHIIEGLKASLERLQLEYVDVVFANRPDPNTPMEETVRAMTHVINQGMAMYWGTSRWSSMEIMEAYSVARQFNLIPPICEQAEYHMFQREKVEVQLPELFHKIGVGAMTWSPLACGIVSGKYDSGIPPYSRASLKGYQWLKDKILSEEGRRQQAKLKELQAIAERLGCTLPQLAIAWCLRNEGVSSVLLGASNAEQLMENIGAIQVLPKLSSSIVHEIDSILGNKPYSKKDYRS
Turning to `c1ccc(-n2ncc3c(N4CCCCC4)ncnc32)cc1`, the fluorescence slope is -0.574 (inactive).
Same read-out and setting: the same measure for `CCCCn1cnc2c1c(=O)n(C)c(=O)n2C`: -0.374 (inactive); for `CCOC(=O)C1=C(C)Nc2nnnn2C1c1ccc(OC)c(Br)c1` (configuration not stated): -0.574 (inactive); for `Cc1ccc(S(=O)(=O)Nc2nc3ccccc3nc2NCc2ccco2)cc1`: -0.376 (inactive).
On to `CCOC(=O)c1ccc2ncc(C(=O)OCC)c(NCCN(C)C)c2c1`, for which the fluorescence slope is -0.545 (inactive).
Still for that read-out and setting: the same measure for `N#Cc1c2n(c(=S)n(-c3ccccn3)c1=O)CCCCC2`: -0.477 (inactive); for `Cc1ccc2nc(-c3ccc4c(c3)OCCO4)cc(C(=O)O)c2c1`: -0.299 (inactive); for `N#Cc1c(N)c(C(=O)c2ccccc2)n2c1CCCC2`: -0.46 (inactive).
Same read-out and setting: then `COCCn1c(COc2ccc(Cl)cc2)nnc1SCC(N)=O`, with -0.586 (inactive); and `CC1Cc2ccccc2N1S(=O)(=O)c1cccc(C(=O)OCC(=O)NC2CCS(=O)(=O)C2)c1` (configuration not stated), with -0.625 (inactive); and `C=CCn1c(SCC(=O)NC2CCCCC2)nnc1-c1sc(N)nc1C`, with -0.516 (inactive).
As for `Cc1ccc(CSc2nc3c(c(=O)[nH]2)CCC3)cc1`, the fluorescence slope is -0.363 (inactive).
On the same count and under the same terms, then `Cc1nnc(NC(=O)c2ccco2)s1`, with -0.521 (inactive).
Same read-out and setting: the same measure for `CCN(CC)c1ccc2cc(NC(=O)CCC(=O)O)c(=O)oc2c1`: -0.0111 (active).
The same measure, in the same setting: the same measure for `CCCCC(=O)NCCc1ccc(S(N)(=O)=O)cc1`: -0.412 (inactive); for `COc1ccc(NC(=O)CN(c2cc(C)cc(C)c2)S(=O)(=O)c2c(C)noc2C)cc1OC`: -0.551 (inactive); for `COc1cccc(NC(=O)N[C@@H](Cc2ccccc2)C(=O)O)c1`: -0.591 (inactive).
For `COc1cccc(C2=Nn3c(nnc3-c3ccccc3O)SC2)c1`, the fluorescence slope is -0.312 (inactive).
Same read-out and setting: then `CC(=O)C1=C(C)Nc2ncnn2C1c1cccc(OCc2ccccc2)c1` (configuration not stated), with -0.559 (inactive); and `O=C1C(C=NCCCn2ccnc2)=C(O)c2ccccc21`, with -0.589 (inactive); and `CS(=O)(=O)NCC(c1cccnc1)N1CCN(c2ccc(F)cc2)CC1` (configuration not stated), with -0.34 (inactive).
With `CN(C)c1nc(Oc2ccc(=O)n(C)n2)nc(N2CCOCC2)n1`, the fluorescence slope was -0.632 (inactive).
Still for that read-out and setting: then `O=C(Nc1ccc(N2CCOCC2)cc1)c1cc2ccccc2o1`, with -0.479 (inactive); and `Cn1nnnc1SCC(=O)NC1CCCCC1`, with -0.432 (inactive).
The same measure, in the same setting: the same measure for `CCn1nc(CC(=O)Nc2nnc(CC(=O)N3CCCCC3)s2)c2ccccc2c1=O`: -0.437 (inactive).
Same read-out and setting: then `c1ccc(C(Cc2nc(-c3ccccn3)no2)c2ccccc2)cc1`, with -0.449 (inactive); and `COCCNC(=O)CCc1nc(-c2ccccc2)no1`, with -0.504 (inactive).
Turning to `CC1(C)CC(=O)N(CC(=O)NCc2ccccc2)c2ccccc2S1(=O)=O`, the fluorescence slope was -0.602 (inactive).
Still for that read-out and setting: the same measure for `CCN1C(=O)Cc2cc(S(=O)(=O)N3CCOCC3)ccc21`: -0.435 (inactive); for `COc1cc2c(C#N)c(N3CCOCC3)nc(N)c2c(N)n1`: -0.0448 (inactive); for `Cc1ccc(S(=O)(=O)N2CCCC2C(=O)OCc2nc3ccccc3s2)cc1` (configuration not stated): -0.519 (inactive).
For `COC(=O)CNC(=O)COC(=O)c1cc(Cl)cc(Cl)c1N`, the fluorescence slope is -0.41 (inactive).
On the same count and under the same terms, then `CCCCn1c(=O)[nH]c(=O)c2c1nc(-c1ccncc1)n2CCOC`, with -0.446 (inactive).
The same measure, in the same setting: then `O=C(CCn1c(=O)oc2ccccc21)N1CCCCCC1`, with -0.316 (inactive); and `Cc1cc(C)n(-c2cc(N3CCOCC3)nc(-c3ccccc3)n2)n1`, with -0.385 (inactive); and `CCOC(=O)C1=C(NC#N)OC(C)=C(C)C1c1ccc(O)cc1` (configuration not stated), with -0.487 (inactive).
The same measure, in the same setting: the same measure for `CCOc1cc(-c2nc(-c3ccccc3OC)no2)cc(OCC)c1OCC`: -0.605 (inactive); for `COc1ccc(-n2nnnc2SCC(=O)N2CCOCC2)cc1`: -0.525 (inactive).
For the compound `COc1cc(NC(=O)C(C)Oc2ccccc2)c(C(=O)O)cc1OC` (configuration not stated), the fluorescence slope was -0.606 (inactive).
